Source: PubChem BioAssay (NCI)
The panel holds about 79,000 compounds, 15% with a hit somewhere; the sample as a whole holds those more often. Active and inactive are the calls of the source. Cut-off read from the data, not from the text of the source: active = growth inhibition above about 70%; inactive = the rest. Residues, ends and D or L forms follow the SMILES beside them. *: point of attachment. Fmoc = O=C(OCC1c2ccccc2-c2ccccc21)*; Boc = CC(C)(C)OC(=O)*

Experiment: NCI Yeast Anticancer Drug Screen. Data for the sgs1 strain (AID 173);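 note: 0% = growth of vehicle-only control cultures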
Details: S. cerevisiae sgs1 mutant, at 1.2 µM, stronger effect = higher value
In short: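 Compounds applied to genetically altered yeast; growth compared with vehicle-treated cultures to give % inhibition.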

Question: With `O=C1C=C(Br)C(=O)c2ccccc21` as the molecule, how does the growth inhibition read?
Answer: The growth inhibition was 8% (inactive).

Question: For `C[N+](C)([O-])CCCNc1c2ccccc2nc2cccc([N+](=O)[O-])c12`, which growth inhibition is on record?
Answer: Its growth inhibition is 80% (active).

Question: With `Cc1cccc2c(NCCCN(C)C)c3c([N+](=O)[O-])ccc(C)c3nc12` as the molecule, how does the growth inhibition read?
Answer: The growth inhibition was 85% (active).

Question: For `C[n+]1c(-c2ccc(/C=N/NC(=O)c3ccc(C(=O)N/N=C/c4ccc(-c5cn6ccccc6[n+]5C)cc4)cc3)cc2)cn2ccccc21`, which growth inhibition is on record?
Answer: The growth inhibition was 11% (inactive).

Question: With `CCN(CC)CCC(=O)Nc1ccc2sc3ccccc3c(=O)c2n1` as the molecule, how does the growth inhibition read?
Answer: Its growth inhibition is -25% (inactive).

Question: With `O=[N+]([O-])c1ccc2nc(=S)[nH]n2c1` as the molecule, how does the growth inhibition read?
Answer: Its growth inhibition is 0% (inactive).

Question: For `O=C(c1ccccc1)[C@H]1Nc2ccc(Cl)cc2[C@H]2OCCC[C@@H]12`, which growth inhibition is on record?
Answer: The growth inhibition was 7% (inactive).

Question: For `COc1cc([N+](=O)[O-])c2ncccc2c1Br`, which growth inhibition is on record?
Answer: Its growth inhibition is 41% (inactive).

Question: Which growth inhibition does the source give for `O=S(=O)(c1cccc(C(F)(F)F)c1)N1c2ccccc2-n2cccc2C1c1cccnc1` (stereo not given) here?
Answer: The growth inhibition was -40% (inactive).

Question: For `CC(C)(C)OC(=O)NCCCCC(NC(=O)C(Cc1c[nH]c2ccccc12)NC(=O)OCC1c2ccccc2-c2ccccc21)C(=O)O` (stereo not given) (Fmoc-Trp-Lys(Boc)-OH; configuration not given here), which growth inhibition is on record?
Answer: The growth inhibition was -1% (inactive).

Same assay, conditions: S. cerevisiae sgs1 mutant, at 3.7 µM, stronger effect = higher value

Question: Which growth inhibition does the source give for `CC(C)C(=O)CC(Sc1ccc(N)cc1)c1ccccc1` (stereo not given) here?
Answer: Its growth inhibition is 4% (inactive).

Question: Which growth inhibition does the source give for `CC(C)OP(=O)(OC(C)C)/C(Cl)=N/Nc1ccc([N+](=O)[O-])cc1` here?
Answer: Its growth inhibition is 23% (inactive).

Question: Which growth inhibition does the source give for `O=[N+]([O-])c1cc(Cl)ccc1S(=O)(=O)c1ccc(Cl)cc1[N+](=O)[O-]` here?
Answer: Its growth inhibition is 13% (inactive).

Question: Which growth inhibition does the source give for `CCCCCCNCCCNc1c2cc(OC)ccc2nc2cccc([N+](=O)[O-])c12` here?
Answer: Its growth inhibition is 65% (inactive).

Question: With `N#CCC(=O)N/N=C(\c1ccccc1)C(c1ccccc1)C1(O)C(=O)Nc2c(Cl)ccc(Cl)c21` (stereo not given) as the molecule, how does the growth inhibition read?
Answer: Its growth inhibition is 0% (inactive).

Question: Which growth inhibition does the source give for `CN(C)CCNCCCNc1c2ccccc2nc2cccc([N+](=O)[O-])c12` here?
Answer: The growth inhibition was 58% (inactive).

Question: For `CCC[CH2][Ge]([CH2]CCC)([CH2]CCC)[O]C(=O)C(O)c1ccccc1` (stereo not given), which growth inhibition is on record?
Answer: The growth inhibition was -1% (inactive).

Question: With `COc1ccc(-c2cc(-c3cc(C)cc(Cl)c3O)nc3[nH]c(=S)[nH]c(=S)c23)cc1` as the molecule, how does the growth inhibition read?
Answer: The growth inhibition was -2% (inactive).

Question: For `O=[N+]([O-])c1ccc(/C=C\c2ccc3c(c2)OCO3)c([N+](=O)[O-])c1`, which growth inhibition is on record?
Answer: Its growth inhibition is 1% (inactive).

Question: With `O=C1c2ccccc2N2OC3(N4CCCC4)CCCCC3C12c1ccccc1` (stereo not given) as the molecule, how does the growth inhibition read?
Answer: Its growth inhibition is 5% (inactive).

Question: With `CC(C)OC(=O)NNc1cc(Cl)ccc1Cl` as the molecule, how does the growth inhibition read?
Answer: The growth inhibition was 10% (inactive).

Question: For `Cc1oc2ccccc2c(=O)c1Cn1nnc2ccccc21`, which growth inhibition is on record?
Answer: The growth inhibition was 1% (inactive).

Question: With `CC1(C)OC(=O)C(=Cc2ccc([N+](=O)[O-])s2)C(=O)O1` as the molecule, how does the growth inhibition read?
Answer: The growth inhibition was -25% (inactive).

Question: For `CCN(CC)CCCNc1ccc([N+](=O)[O-])c2nc3ccc(OC)cc3c(NCCCN(CC)CC)c12`, which growth inhibition is on record?
Answer: The growth inhibition was 5% (inactive).

Question: With `COc1cccc(/C=C2\S/C(=N/Nc3nc(-c4ccc([N+](=O)[O-])cc4)cs3)NC2=O)c1O` as the molecule, how does the growth inhibition read?
Answer: The growth inhibition was 19% (inactive).

Question: With `OC(Cc1cccc2ccccc12)CN1CCC(c2ccccc2)CC1` (stereo not given) as the molecule, how does the growth inhibition read?
Answer: The growth inhibition was 59% (inactive).

Question: Which growth inhibition does the source give for `C1=CCN([B-](c2ccccc2)[C+]2CCCCC2)C=C1` here?
Answer: The growth inhibition was -2% (inactive).

Question: With `O=[N+]([O-])c1cc[n+]([O-])c(Cl)c1` as the molecule, how does the growth inhibition read?
Answer: The growth inhibition was 10% (inactive).

Question: With `CCCNC(=O)OCc1c(COC(=O)NCCC)c(-c2ccc(Cl)c(Cl)c2)n2c1CCC2` as the molecule, how does the growth inhibition read?
Answer: Its growth inhibition is 4% (inactive).

Question: For `CC1(C)CC(=O)C(C(=O)Nc2cccs2)=C(O)C1`, which growth inhibition is on record?
Answer: The growth inhibition was 23% (inactive).

Question: With `O=C(NO)c1coc2ccccc2c1=O` as the molecule, how does the growth inhibition read?
Answer: Its growth inhibition is -3% (inactive).

Question: With `COc1ccc(C(C)c2cc3c(cc2OCC(C)=O)OCO3)cc1` (stereo not given) as the molecule, how does the growth inhibition read?
Answer: Its growth inhibition is -2% (inactive).

Question: Which growth inhibition does the source give for `CCS(=O)(=O)Nc1ccc(Nc2c3ccccc3nc3ccccc23)c(OC)c1` here?
Answer: The growth inhibition was -11% (inactive).

Question: For `O=S(=O)(c1ccccc1)N1CN2CN(C1)CN(S(=O)(=O)c1ccccc1)C2`, which growth inhibition is on record?
Answer: Its growth inhibition is -19% (inactive).

Question: With `CC1=NN(C(=O)c2ccccc2O)C(=O)/C1=C/c1ccco1` as the molecule, how does the growth inhibition read?
Answer: Its growth inhibition is 44% (inactive).

Question: Which growth inhibition does the source give for `O=C1C=C(Br)C(=O)c2ccccc21` here?
Answer: The growth inhibition was 19% (inactive).

Question: With `C[N+](C)([O-])CCCNc1c2ccccc2nc2cccc([N+](=O)[O-])c12` as the molecule, how does the growth inhibition read?
Answer: The growth inhibition was 89% (active).

Question: Which growth inhibition does the source give for `Cc1cccc2c(NCCCN(C)C)c3c([N+](=O)[O-])ccc(C)c3nc12` here?
Answer: Its growth inhibition is 92% (active).

Question: Which growth inhibition does the source give for `C[n+]1c(-c2ccc(/C=N/NC(=O)c3ccc(C(=O)N/N=C/c4ccc(-c5cn6ccccc6[n+]5C)cc4)cc3)cc2)cn2ccccc21` here?
Answer: The growth inhibition was 22% (inactive).

Question: With `CCN(CC)CCC(=O)Nc1ccc2sc3ccccc3c(=O)c2n1` as the molecule, how does the growth inhibition read?
Answer: Its growth inhibition is 3% (inactive).

Question: Which growth inhibition does the source give for `O=[N+]([O-])c1ccc2nc(=S)[nH]n2c1` here?
Answer: The growth inhibition was -2% (inactive).

Question: With `O=C(c1ccccc1)[C@H]1Nc2ccc(Cl)cc2[C@H]2OCCC[C@@H]12` as the molecule, how does the growth inhibition read?
Answer: The growth inhibition was 11% (inactive).

Question: For `COc1cc([N+](=O)[O-])c2ncccc2c1Br`, which growth inhibition is on record?
Answer: Its growth inhibition is 32% (inactive).

Question: For `O=S(=O)(c1cccc(C(F)(F)F)c1)N1c2ccccc2-n2cccc2C1c1cccnc1` (stereo not given), which growth inhibition is on record?
Answer: The growth inhibition was -21% (inactive).

Question: Which growth inhibition does the source give for `CC(C)(C)OC(=O)NCCCCC(NC(=O)C(Cc1c[nH]c2ccccc12)NC(=O)OCC1c2ccccc2-c2ccccc21)C(=O)O` (stereo not given) (Fmoc-Trp-Lys(Boc)-OH; configuration not given here) here?
Answer: Its growth inhibition is 0% (inactive).
